DNA FID counter: fluorescent intercalator displacement, NS3 helicase counter-screen | actives 0.17% (n = 290,000) | DNA fluorescent intercalator displacement, fluorescence | inhibition, % at 7.9 µM; in the data active means inhibition above about 37%;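 further: 0% = vehicle and 100% = reference compound; higher means more ethidium bromide displaced from hairpin DNA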
MEKK3 PB1 HTS: modulators (inhibitors or enhancers) of MEK5 binding to human MEKK3 PB1 domain; Q99759; bead-based flow cytometry, Alexa488-MEK5 binding to MEKK3; actives lie on both sides; 0 = blocked by unlabeled MEK5, 100 = vehicle; binding response (% of control), % at 10 µM; actives 1.4% (n = 290,000);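 active means binding response more than 3 SD above or below the average of its plate-row segment, actives on both sides; inconclusive means wells at one plate position flagged as instrument error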;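 further: Alexa488 bead fluorescence after subtracting the streptavidin-only scavenger bead signal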
MEKK2 mut-MEK5: signal of MEK5 binding to mutant human MEKK2 PB1 domain; bead flow cytometry, Alexa488-MEK5 binding to MEKK2 mutant; percent response, % at 10 µM; actives 0.35% (n = 290,000); in the data active means percent response above about 24%, passing the limit was not always enough
MEKK2 WT-MEK5: raises or lowers MEK5 binding to wildtype human MEKK2 PB1 domain. Q9Y2U5. bead flow cytometry, Alexa488-MEK5 binding to MEKK2 WT; actives lie on both sides. binding response (% of control), % at 10 µM. actives 1.1% (n = 290,000); in the data active means binding response below about 67% or above about 130%; inconclusive means no clear call, values can overlap the other calls; inactive means in between
dFosB act-1: enhances mouse delta FosB homodimer DNA binding; purified delta FosB, TAMRA-CDK5 oligo fluorescence polarization; percent of positive-control signal above neutral wells; actives 0.99% (n = 340,000); activation, % at 25 µM;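 active means mean activation above about 17%, with every replicate also reaching it, limit read from the data, passing the limit was not always enough; inconclusive means only one of the two conditions met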
Target sequence (P13346 whole entry, looked up): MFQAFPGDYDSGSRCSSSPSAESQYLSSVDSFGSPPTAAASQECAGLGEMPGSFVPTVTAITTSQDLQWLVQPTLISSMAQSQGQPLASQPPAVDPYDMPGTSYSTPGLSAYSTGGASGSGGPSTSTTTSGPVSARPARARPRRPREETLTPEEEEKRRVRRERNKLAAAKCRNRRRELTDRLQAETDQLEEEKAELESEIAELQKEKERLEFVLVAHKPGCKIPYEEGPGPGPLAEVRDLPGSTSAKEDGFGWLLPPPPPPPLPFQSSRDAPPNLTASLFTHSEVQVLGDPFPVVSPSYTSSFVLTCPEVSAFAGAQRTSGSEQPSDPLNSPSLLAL
dFosB act-2: enhances mouse delta FosB homodimer binding to DNA. shares compounds with dFosB act-1. purified delta FosB, TAMRA-CDK5 oligo fluorescence polarization; normalised: neutral wells 0, positive control 100. activation, % at 24.9 µM. 2,400 tested, under 10 active;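 active means highest replicate activation at or above 34% and every replicate reaching that threshold; inconclusive means meets only one of the two criteria; inactive means meets neither criterion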;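 further: higher polarization means more probe DNA bound by delta FosB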
Numbers without * were called inactive; ? = inconclusive; / = no result given. Shown are actives, neighbours in structure and some others; about 2.9% of the full set was active somewhere.

SMILES	DNA FID counter	MEKK3 PB1 HTS	MEKK2 mut-MEK5	MEKK2 WT-MEK5	dFosB act-1	dFosB act-2
CCOc1cccc(-c2c(C(=O)N/N=C/c3ccc(Br)cc3)nnn2-c2nonc2N)c1	-14	103	-4	101	29*	4
O=C(COC(=O)c1cc(=O)[nH]c2ccccc12)Nc1nc(-c2ccc(F)cc2)cs1	/	/	/	/	41*	2
CCCc1cc(=O)n2nc(N3CCC(C(=O)N4CCN(c5ccc(OC)cc5)CC4)CC3)sc2n1	-57	99	1	99	-9	/
COc1ccc(N(CCC#N)C(=O)/C(C#N)=C/c2cccs2)cc1	-6	92	-12	89	-5	/
Cc1ccsc1C(=O)NNC(=O)Nc1ccc(Cl)c(Cl)c1	5	96	1	95	25*	0
NS(=O)(=O)c1ccc(CCNC(=O)CSc2ccc(Cl)cc2)cc1	-2	103	12	114	1	/
CCC/C=C1/CCCOC(C(=O)NCc2ccc(C)o2)(C(F)(F)F)C1 (configuration not stated)	/	/	/	/	-3	/
CC(=O)c1c(C)[nH]c(C(=O)OCc2c(F)cccc2Cl)c1C	-1	93	-11	85	21*	0
Cc1cnc(C(=O)N2CCCC(N3CCN(c4cccc(C(F)(F)F)c4)CC3)C2)cn1 (configuration not stated)	-27	102	7	111	-8	/
CCOC(=O)c1cc(-c2ccccc2)n(CC2CC(c3ccc(OC)cc3)=NO2)n1 (configuration not stated)	-38	101	1	96	-1	/
N=C1C(c2nc3ccccc3s2)=C(O)CN1NC(=O)c1c[nH]c2ccccc12	1	105	7	104	27*	-2
CCOc1ccc(CCNC(=O)c2nnn(CC(=O)Nc3ccccc3C)c2N)cc1OCC	-41	101	4	102	16	/
c1nc(NCc2ccc3c(c2)OCO3)c2cc(-c3ccc4c(c3)OCCO4)ccc2n1	/	/	/	/	39*	3
CCOc1ccc(NS(=O)(=O)c2ccc(C(=O)N3CCC3)cc2)cc1	-8	81	-10	94	1	/
O=C(Nc1nccs1)c1cn(-c2ccccc2)nc1-c1ccncc1	-8	108	8	109	36*	1
COc1ccccc1CN1CCNC(=O)C1CC(=O)NCCc1cnccn1 (configuration not stated)	-2	82	-12	80	-4	/
O=C1C2C3CCC(C3)C2C(=O)N1c1ccc2ccccc2c1 (configuration not stated)	-6	101	9	112	9	/
O=C(Nc1nc(-c2ccccc2Cl)cs1)c1cccnc1	-12	95	-2	99	29*	5
COC(=O)c1ccc(CNC(=O)c2ccc(NS(=O)(=O)c3ccc4[nH]c(=O)[nH]c4c3)cc2)cc1	/	/	/	/	-9	/
CCNc1nc(Cl)nc(-c2cn(-c3ccccc3)c3ccccc23)n1	-11	85	2	81	22*	3
CC(C)CCNC(=O)CCC(=O)NNc1nc2ccccc2c2nc(-c3ccccc3)nn12	-8	104	-1	100	56*	6
O=C(Nc1ccc(Cl)c(Cl)c1)c1ccc(Cn2c(=O)[nH]c3ccsc3c2=O)cc1	-3	109	-4	99	22*	2
COc1ccc(C(=O)Nc2ccc(C)cc2C(=O)c2ccccc2)cc1	-15	105	20	109	-5	/
COc1ccc(CCNC(=O)c2ccc(Cl)c(S(=O)(=O)N(C)c3ccccc3)c2)cc1	-24	93	0	100	-2	/
CCC(C)(C)C1CCC2(CC1)NC(=O)N(CC(=O)Nc1cc(C(F)(F)F)ccc1N1CCOCC1)C2=O (configuration not stated)	-13	104	4	106	-9	/
SMILES	DNA FID counter	MEKK3 PB1 HTS	MEKK2 mut-MEK5	MEKK2 WT-MEK5	dFosB act-1	dFosB act-2
COc1ccc(/C=N/Nc2nc(Nc3ccccc3)nc(N3CCCC3)n2)cc1	-13	97	-2	97	47*	1
CCc1ccc(CNC(=O)C2CCCN(c3nnc(C)c4c(C)n(-c5ccccc5)nc34)C2)cc1 (configuration not stated)	27	104	5	114	31*	?
COC(=O)C(NC(=O)C(C)NC(=O)OCc1ccccc1)C(C)C (configuration not stated)	-6	95	-1	97	6	/
CC(Oc1ccccc1)C(=O)Nc1cccc(F)c1 (configuration not stated)	0	78	-17	82	-2	/
COc1ccc(-c2nnc(SCC(=O)c3ccc(O)cc3O)o2)cc1	-12	105	2	102	40*	1
COc1ccc(/C=C/C(=O)C2C(=O)C=C(C)OC2=O)cc1O (configuration not stated)	-4	106	12	111	-9	/
CS(=O)(=O)N1CCC(C(=O)NCCC2=CCCCC2)CC1	-14	102	6	106	-7	/
Cc1ccc2c(c1)cc1c(=O)n(CC(=O)N3CCCC3)nc(C)n12	-18	96	3	100	-7	/
CC(=O)NC(=S)Nc1ccc(NC(=O)COc2ccc(Cl)cc2Cl)cc1	-2	99	-2	98	73*	-7
CC(/C=N/NC(=O)COc1ccccc1C)=N\NC(=O)COc1ccccc1C	-12	100	0	102	22*	-2
COc1ccc2cc3cc(C(=O)NCc4ccc5c(c4)OCO5)oc3nc2c1	-5	/	/	/	17*	-1
CC(=O)c1ccc(NC(=O)CSc2nnc(NC(=O)c3ccco3)s2)cc1	-2	99	2	102	28*	0
COC/C=C/C1=CC2=CC(=O)C(C)(OC(=O)c3cccs3)C(=O)C2=CO1 (configuration not stated)	/	100	1	100	/	/
COc1ccc(Nc2cc(C)nc3ccc(OC)cc23)cc1	22	104	10	105	34*	3
COc1cccc(C(=O)Nc2cc(NC(=O)c3cccs3)ccc2C)c1	-8	111	4	104	-5	/
CCN1CCN(c2nc3c(C)cccn3c(=O)c2/C=C(\C#N)S(=O)(=O)c2ccc(Cl)cc2)CC1	3	105	25	120	48*	-2
Cn1cnnc1SC(C(=O)Nc1cc(Cl)cc(Cl)c1)c1ccccc1 (configuration not stated)	5	111	2	103	20*	12
O=C(CSc1ncn[nH]1)NCCc1ccc(Cl)cc1	-5	103	-3	95	3	/
N#Cc1ccc(NC(=O)COc2ccc(-n3cnnn3)cc2)cc1	/	/	/	/	5	/
Cc1ccc(-c2nsc(SCC(=O)Nc3ccc4c(c3)OCO4)n2)cc1	0	97	1	109	24*	3
CCN(CC)c1ccc(C=Nc2cc(C)cc(C)c2)c(O)c1	12	84	-6	74	-7	/
C#CCOCCOCCOCCNc1nc(N2CCN(C(=O)C([C@@H](C)CC)n3cc(C(N)CO)nn3)CC2)nc(N2CCN(C(=O)[C@H](CCC(=O)O)n3cc(C(N)Cc4ccc(O)cc4)nn3)CC2)n1 (some centres not stated)	/	82	3	88	/	/

Screens: PubChem, several laboratories
